Cycloheximide cs – affects cycloheximide protein synthesis inhibition readout, counter-screen; cell reporter, cycloheximide protein synthesis inhibition counterscreen; max response, %; hit rate 12% among 300,000; AID 2314; in the data active = max response mostly above about 13%, no sharp cut-off; inactive = mostly below about 14%; note: read at 38.3 µM for the half of the compounds with a filed dose; 0% is about no effect
LmPK inhibitor – blocks Leishmania mexicana pyruvate kinase activity; Q27686; purified LmPK, Kinase-Glo ATP luminescence, 1 h; Potency, µM (series often up to 57.5 µM), inactives show at the highest dose activity change, negative = inhibition, most hits filed as inhibitors; hit rate 0.37% among 290,000; note: potency is the fitted concentration of half-maximal effect; % is set by controls: 0 for no effect and ±100 for the full control effect
Target sequence (Q27686 whole entry, looked up): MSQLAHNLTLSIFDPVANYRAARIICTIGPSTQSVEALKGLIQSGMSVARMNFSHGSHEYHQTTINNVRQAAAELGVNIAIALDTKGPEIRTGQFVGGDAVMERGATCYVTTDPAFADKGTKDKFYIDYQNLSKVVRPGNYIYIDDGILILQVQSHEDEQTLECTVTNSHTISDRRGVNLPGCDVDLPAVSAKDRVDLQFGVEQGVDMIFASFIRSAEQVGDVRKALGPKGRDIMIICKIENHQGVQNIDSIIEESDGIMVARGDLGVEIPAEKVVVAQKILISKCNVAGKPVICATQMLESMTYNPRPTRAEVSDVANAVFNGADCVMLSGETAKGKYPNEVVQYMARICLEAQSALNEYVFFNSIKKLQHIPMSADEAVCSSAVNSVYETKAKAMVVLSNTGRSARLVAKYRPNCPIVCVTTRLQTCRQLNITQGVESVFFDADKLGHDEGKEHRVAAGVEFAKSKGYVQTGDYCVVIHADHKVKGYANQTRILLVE
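Screened at intermediate enzyme activity to detect both inhibitors and activators: LmPK at 0.1 nM, with a 0.5 nM enzyme column as activation reference. PEP 0.5 mM, ADP 0.1 mM; ATP detected by luminescence after 1 h.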
Shiga inhibitor – Shiga toxin inhibition; hit rate 9.2% among 290,000; Vero cells, Shiga toxin protein synthesis inhibition reporter; AID 2315; inhibition, % at 38.7 µM; in the data active = inhibition mostly above about 28%, no sharp cut-off; inactive = mostly below about 43%; note: 0% is about no effect
Pf growth 96h – P. falciparum growth inhibition at 96 hour, primary screen for plastid delayed-death inhibitors; P. falciparum luciferase reporter growth, 96 h; hit rate 6.9% among 320,000; Potency, µM (series often up to 28.7 µM), inactives show top-dose activity change, negative = inhibition, actives largely listed as inhibitors; note: potency is the fitted concentration of half-maximal effect; % is set by controls: 0 for no effect and ±100 for the full control effect
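P. falciparum expressing integrated firefly luciferase grown in erythrocytes (2% hematocrit, 0.05% parasitemia final) with compounds for 96 hours at 37 C, 5% CO2. Growth inhibition read as loss of luminescence after adding luciferase detection reagent.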
Pf growth 48h – P. falciparum growth inhibition at 48 hours (one generation); P. falciparum luciferase growth in erythrocytes, 48 h; Potency, µM (highest dose often 28.7 µM), for the others: top-dose activity change, negative = inhibition, usual class: inhibitors; hit rate 5.9% among 310,000; AID 504832; note: potency is the fitted concentration of half-maximal effect; % is set by controls: 0 for no effect and ±100 for the full control effect
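Cell-based growth assay: transgenic P. falciparum expressing firefly luciferase, cultured in red cells within RPMI 1640 containing 0.5% w/v Albumax, 24 mM bicarbonate and gentamycin. A drop in luciferase activity indicates inhibition.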
* marks the source's active call; other numbers are inactive results; i = inactive; u = inconclusive; x = no result shown; [ ] = another dose, or the depositor's remark. Compounds with a hit are over-represented: about 22% of the library has one in this group of screens. Unless noted, calls come from the whole dose curve; as a rule, active = well fitted inhibition curve with a large enough effect; inconclusive = small, poorly fitted or top-dose-only effect, or another doubt; inactive = no such curve, though single readings can be large or run the other way.

SMILES	Cycloheximide cs	LmPK inhibitor	Shiga inhibitor	Pf growth 96h	Pf growth 48h
Cc1ccc(-n2nc(C)c3c2OC(N)=C(C#N)C3c2ccc(C)o2)cc1 (stereo not drawn)	48*	-5%	92*	u	-25%
COC(=O)CNC(=O)C(=O)OC	-5	x	15	x	x
CS(=O)(=O)Nc1ccc(C2=NN(S(C)(=O)=O)C(c3ccc4c(c3)OCO4)C2)cc1 (stereo not drawn)	30*	1%	85*	2.9µM*	148%
Oc1ccc(O)c(Cc2nc3ccccc3s2)c1	32*	-2%	43*	-4%	u
COc1ccc(C(=O)Nc2nc(-c3cccs3)c(NC(C)=O)s2)cc1	-2	0%	38	33%	-13%
O=c1nc(N2CCOCC2)nc(N/N=C/c2ccc3c(c2)OCO3)[nH]1	-2	-6%	-2	12µM*	1%
COc1ccc(OC)c(NC(=O)CN(c2ccc(C(C)C)cc2)S(=O)(=O)c2c(C)noc2C)c1	-4	10%	-5	10µM*	x
O=S(=O)(c1ccc(Cl)c(NC(=S)N/N=C/c2ccc(O)cc2)c1)N1CCOCC1	18*	5%	15	3.3µM*	-27%
O=C(c1ccc(Cl)c(S(=O)(=O)N2CCOCC2)c1)N1CCN(c2ccccc2)CC1	-1	7%	-12	u	-8%
CC(C)C[C@H](N)c1nnc(SCC(=O)Nc2ccc(Br)cc2)o1	-7	4%	-3	48%	25%
Cc1ccccc1NS(=O)(=O)c1ccc2[nH]cc(C(=O)NCCCN3CCOCC3)c(=O)c2c1	1	0%	-12	-9%	4.1µM*
Cc1ccc(SCCC(=O)NCC2CCCO2)cc1 (stereo not drawn)	13*	-4%	23	x	10%
COc1cc(C(CCN2CCOCC2)c2c(OC)cc(OC)c3c2OC(=O)CC3c2ccc(N(C)C)cc2)cc(OC)c1OC (stereo not drawn)	5	0%	-21	u	u
CCc1sc(C(=O)Nc2ncccc2O)cc1C	36*	-12%	46*	123%	118%
CCCn1c(SCC(=O)Nc2ccccc2C(=O)NC2CC2)n[nH]c1=O	x	x	x	-1%	-1%
CCSc1nc(N)c2c3c(sc2n1)CN(C)CC3	-2	-2%	-2	u	u
COC(=O)c1ccc(NC(=O)CSc2nncn2-c2ccccn2)cc1	-3	-3%	13	-12%	39%
CCn1c(=O)[nH]c2cc(C(=O)Nc3cc(C)cc(C)c3)ccc2c1=O	-5	1%	-17	30%	4.7µM*
CN(C)CCNC(=O)CCn1nc(-c2ccc(Cl)cc2)ccc1=O	-5	-1%	-9	u	-9%[0.00184 µM]
COC(=O)C1=C(C(=O)OC)[C@@H]2N(Cc3ccccc3)c3ccccc3[C@@]23C[C@@H](C(=O)OC)N(S(=O)(=O)c2ccc(OC)cc2)C3=N1	x	-2%[11.5 µM]	x	x	x
CNC(=O)CO/N=C/c1ccc(N(C)C)cc1	22*	-2%	29*	77%	24%
O=C(Nc1cccc(S(=O)(=O)NCc2ccco2)c1)c1cc(-c2ccc(F)cc2)nc2ccccc12	39*	-3%	70*	12µM*	-23%
COC(=O)CN(C#N)c1nc(N(C)C)nc(N(C)C)n1	-3	1%	-6	4.1µM*	-7%
Cc1cc(/C=N/Nc2ncnc(N)c2[N+](=O)[O-])c(C)n1-c1ccccc1	4	u	-2	0%	27%
O=c1cc(Nc2ccc3c(c2)OCCO3)[nH]c(=O)n1C1CCCCC1	3	4%	23*	36%	2.1µM*
SMILES	Cycloheximide cs	LmPK inhibitor	Shiga inhibitor	Pf growth 96h	Pf growth 48h
COc1ccc(OC)c(NC(=O)c2ccc(CSc3nnc(C)s3)cc2)c1	-3	-2%	-4	69%	u
CCNc1nnc(CCn2nc(C)c(Br)c2C)s1	15	2%	21	-1%	42%
COc1nc(Nc2ccccc2F)nc(OC)n1	12*	-6%	21	11%	19%
CCCCN1C(=O)c2ccc(C(=O)NC3(C)CCS(=O)(=O)C3)cc2C1=O (stereo not drawn)	x	x	x	-15%	-9%
COC(=O)[C@@H]1C[C@@H]2CC[C@@H](O)C[C@@H]2N1Cc1ccccc1OS(=O)(=O)c1ccc(C)cc1	-3	3%	-8	u	10µM*
COc1cccc(/C=N/NC(=O)c2nc(-c3ccccc3)cc(-c3ccccc3)n2)c1	0	2%	7	7%	10µM*
Cc1ccc(Nc2nc(=O)c3cccnc3s2)cc1	26*	-5%	72*	7%	95%
CCOc1ccc(OCC)c(NC(=O)C2CCN(S(=O)(=O)c3cccc4nonc34)CC2)c1	-2	-10%	-15	13µM*	x
O=C(Cc1nc2ccccc2[nH]1)N/N=C/c1ccccc1	3	-2%	2	-26%	22%
COc1ccc(S(=O)(=O)NC2CCCCCC2)cc1C(N)=O	-2	-3%	-4	64%	15%
Oc1ccc(Nc2nc(Cl)nc(NCc3ccco3)n2)cc1	34*	-2%	38	-29%	-19%
COc1ccccc1C1CC(c2ccccc2)=NN1C(=O)c1ccccc1 (stereo not drawn)	-8	-3%	-5	1%	0.37µM*
COc1cc(/C=C(\C#N)C(=O)NCc2ccccc2)ccc1OCc1ccc(C(=O)O)cc1	1	-3%	19	u	13µM*
CC1CCN(S(=O)(=O)c2ccc(NC(=O)CN3CCCC(C)C3)cc2)CC1 (stereo not drawn)	-2	2%	20	12µM*	x
CS(=O)(=O)N(CC(=O)NCCSC1CCCCC1)c1ccc2c(c1)OCO2	-2	3%	15	-17%	5.2µM*
COc1cc(NC(=O)c2ccc(F)cc2)ccc1NC(=O)c1cc2ccccc2o1	6	-1%	-2	273%	60%
CCN(CC(=O)Nc1ccc(NC(C)=O)cc1)C(=O)c1ccccc1SCc1c(C)noc1C	x	x	x	-5%	u
Cc1ccc(N(C)C(=O)N2CCN(S(=O)(=O)c3c(C)cc(C)cc3C)CC2)cc1	4	11%	-2	u	x
Cc1ccccc1N(C(=O)Cc1ccsc1)C(C(=O)NC1CCCCC1)c1ccc(F)cc1 (stereo not drawn)	-2	6%	-14	u	1%
CC(/C=N/NC(=O)c1cccnc1)=C\c1ccccc1	49*	-2%[11.5 µM]	84*	29%	163%
C[C@@H](CN1C2=NC[C@H](Cc3ccc(O)cc3)N2C[C@H]1Cc1ccc(O)cc1)NC(=O)CCC1CCCCC1	-3	3%	-6	1.7µM*	7.4µM*
O=c1[nH]c2cc3c(cc2cc1CN(Cc1ccccc1)Cc1nnnn1Cc1ccco1)OCCO3	3	2%	48	x	u
CCOC(=O)C1(Cc2cccc(OC)c2)CCCN(CCO)C1 (stereo not drawn)	-2	0%	8	u	-19%
Cc1ccc(CN2CCc3[nH]c(=O)[nH]c(=O)c3C2)cc1	-4	0%	-6	1.2µM*	2%
Cc1ccc(S(=O)(=O)N(C)CCCC(=O)n2nc(C)cc2C)cc1	-2	-9%	-2	-8%	19%
O=C(O)CN1C(=O)/C(=C\c2cc(Br)ccc2OCc2ccc(F)cc2)SC1=S	-4	6%	-7	-12%	20%

Screening results as filed in PubChem.
